We go through 40 compounds from PubChem BioAssay.

Some of the results follow. A number with no mark means an inactive call. Calls of active or inactive are those of the source.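 The calls were made as follows, unless noted: active = mean inhibition above about 50% (limit read from the data); inactive = the rest.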

Chain of Caspase-3 (Homo sapiens) (P42574 28-227 limits assumed): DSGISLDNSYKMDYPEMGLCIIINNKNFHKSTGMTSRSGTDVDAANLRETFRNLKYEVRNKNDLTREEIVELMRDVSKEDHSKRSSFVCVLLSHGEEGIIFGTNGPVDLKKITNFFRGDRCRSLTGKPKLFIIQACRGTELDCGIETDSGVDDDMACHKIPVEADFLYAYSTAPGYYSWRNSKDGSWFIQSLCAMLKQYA

One assay deals with Sentrin-specific protease 7 (Homo sapiens) (UniProt Q9BQF6). The assay can be described thus: human SENP7 peptidase blockers, hit retest – biochemical, luminescence, single concentration, confirmation (AID 488917;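 active = mean inhibition above about 50% in the one-dose retest, limit read from the data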). The conditions noted are these: recombinant SENP7, Z-RLRGG-aminoluciferin luminescence, 40 min; at 12.5 µM; active compounds read high.
Chain of Sentrin-specific protease 7 (Homo sapiens) (Q9BQF6 706-1050 limits assumed): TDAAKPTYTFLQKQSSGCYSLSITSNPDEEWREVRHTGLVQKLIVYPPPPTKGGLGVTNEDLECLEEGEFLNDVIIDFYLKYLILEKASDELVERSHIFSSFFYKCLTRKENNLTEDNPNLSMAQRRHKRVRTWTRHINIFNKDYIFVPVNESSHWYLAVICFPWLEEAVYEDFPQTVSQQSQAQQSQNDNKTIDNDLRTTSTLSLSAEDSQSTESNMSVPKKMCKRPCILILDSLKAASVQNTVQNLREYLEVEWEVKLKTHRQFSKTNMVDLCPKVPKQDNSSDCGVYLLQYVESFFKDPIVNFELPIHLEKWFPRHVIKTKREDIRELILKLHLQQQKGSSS
In the case of `Cc1cc(NC(=O)Nc2ccccc2[N+](=O)[O-])no1`, the inhibition (commonly the change of the read-out against control, counted positive when it falls) is 77.2% (active).

In the case of `Cc1cccc(NC(=O)COc2ccc(Br)cc2C)n1`, the inhibition is 7.4%.

On to `Cc1ccc(S(=O)(=O)Nc2nc3ccccc3nc2N2CCc3ccccc3C2)cc1`, for which the inhibition was -5.2%.

`CC1=CC(=C(C#N)c2nc3ccccc3s2)C=C(C)N1c1ccc(F)cc1F`: the inhibition is -0.4%.

Consider `Brc1ccc2nc(N3CCCC3)sc2c1`, for which the inhibition was 102% (active).

For `CC(=O)Oc1ccc2c(c1)C(=O)c1ccccc1C2=O`, the inhibition is 67.4% (active).

With `CCOC(=O)c1cnc2[nH]c3ccccc3n2c1=O`, the inhibition is 96.4% (active).

With `O=C(Nc1ccc(Cl)cc1)c1ccsn1`, the inhibition was 78.1% (active).

With `O=[N+]([O-])c1ccccc1N/N=C1\CCc2ccccc21`, the inhibition is -10.4%.

`O=C(Nc1ccccc1)c1ccc(NC(=O)c2cccs2)cc1`: the inhibition was 0.7%.

Take `O=[N+]([O-])c1ccc2nc(-c3ccccn3)[nH]c2c1`: the inhibition was 82.6% (active).

Take `O=C(NC(=O)c1ccccc1)Nc1ccccc1O`: the inhibition was 69.7% (active).

As for `CCOC(=O)c1cccc(NC(=O)c2ccc(F)cc2F)c1`, the inhibition was 75.9% (active).

Consider `COc1ccc(/C=C/c2noc(-c3ccccc3OC(C)=O)n2)cc1`, for which the inhibition is 94.5% (active).

As for `O=c1c2c(nc3cc(-c4cccc(Cl)c4)[nH]n13)CCCC2`, the inhibition was 21.5%.

Turning to `COc1ccccc1NC(=O)c1ccc(N2CC3CC(C2)c2cccc(=O)n2C3)c(NC(=O)c2cccnc2)c1` (configuration not stated), the inhibition was 12.1%.

In the case of `O=C(O)/C=C/C(=O)NNc1ccc([N+](=O)[O-])cc1`, the inhibition is 92.5% (active).

`O=C(O)c1ccc2c3c(cccc13)C(=O)N(OS(=O)(=O)c1ccccc1)C2=O`: the inhibition was 68.5% (active).

Take `O=C(c1cnn2ccccc12)N1CCc2ccccc21`: the inhibition was 78.5% (active).

In the case of `O=C(c1ccc(CSc2ccccc2)cc1)N1CCCCCC1`, the inhibition is 80% (active).

For `COc1ccc(C(CC(=O)c2ccccc2)S(=O)(=O)c2ccccc2)cc1` (configuration not stated), the inhibition is 30.3%.

As for `COCn1c(COc2ccccc2)nc2ccccc21`, the inhibition was 76.4% (active).

On to `c1ccc(-c2noc(-c3cccs3)n2)nc1`, for which the inhibition is 98.9% (active).

With `CCOC(=O)/C(C#N)=C/c1ccc(N2CCCCC2)cc1`, the inhibition was 65% (active).

For `COCCN(CCOC)c1nc(N)c2c(N)nc3c(c2c1C#N)CC(=O)N3Cc1ccc(Cl)cc1`, the inhibition is 5.3%.

With `Nc1ncc(-c2cc3ccccc3oc2=O)s1`, the inhibition is 102% (active).

For the compound `O=C(NCc1ccccn1)c1c(O)c2c([nH]c1=O)CCCC2`, the inhibition is -5.1%.

Another assay concerns the target Caspase-3 (Homo sapiens) (UniProt P42574). The experiment in a line: human caspase-3 activity blockade, out-of-family – biochemical, single concentration, selectivity assay for SENP inhibitor project, confirmation (AID 488918).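 Also: plate controls were enzyme with DMSO for no effect and wells without caspase-3 for full effect.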 The settings on record: purified caspase-3, Z-DEVD-aminoluciferin luminescence, 60 min; at 12.5 µM; active compounds read high.
`CCOc1ccc(N/C=C/C(=O)c2ccccc2)cc1`: the inhibition is 81.1% (active).

Consider `CCC(=O)Nc1ccc(C(=O)Nc2cccc(OC)c2)cc1`, for which the inhibition is 69.1% (active).

Take `O=C(Nc1ccccc1)Nc1ccccc1C(=O)NCc1ccco1`: the inhibition was 63.9% (active).

For `COc1ccc(CNC(=O)COc2ccccc2C(=O)c2cnn(-c3ccccc3)c2)cc1OC`, the inhibition is 61.9% (active).

As for `O=C(Nc1cc2ccccc2oc1=O)C1CCCCC1`, the inhibition is 20.1%.

As to `CCSc1nnc(NC(=O)c2ccc(C)cc2)s1`, the inhibition is 27.1%.

For the compound `Cc1ccc(F)c(NC(=O)CCc2ccccc2)c1`, the inhibition is 60.7% (active).

Regarding `Cc1nonc1C(=O)N/N=C/c1ccc(O)cc1`, the inhibition was 99.4% (active).

In the case of `Brc1ccccc1C1Nc2cccc3cccc(c23)N1`, the inhibition is 1.1%.

In the case of `Cc1ccnc(NC(=O)c2ccoc2C)c1`, the inhibition is 95.6% (active).

As to `COc1cccc(C(=O)Nc2nc3ccc(S(C)(=O)=O)cc3s2)c1`, the inhibition is 89.2% (active).

Regarding `COc1ccc2occ(C(=O)c3ccc(N=C(C)N(C)C)cc3)c2c1`, the inhibition is 65.7% (active).

As to `CC(=NCc1ccco1)c1c(C(F)(F)F)[nH]n(-c2nc3ccccc3s2)c1=O`, the inhibition was 98.1% (active).

As for `Cc1cc(NC(=O)Nc2ccccc2[N+](=O)[O-])no1`, the inhibition is 70.8% (active).

As to `Cc1cccc(NC(=O)COc2ccc(Br)cc2C)n1`, the inhibition is 20.8%.

For `Cc1ccc(S(=O)(=O)Nc2nc3ccccc3nc2N2CCc3ccccc3C2)cc1`, the inhibition is 4.5%.

On to `CC1=CC(=C(C#N)c2nc3ccccc3s2)C=C(C)N1c1ccc(F)cc1F`, for which the inhibition was -3.2%.

Consider `Brc1ccc2nc(N3CCCC3)sc2c1`, for which the inhibition is 81.3% (active).

For `CC(=O)Oc1ccc2c(c1)C(=O)c1ccccc1C2=O`, the inhibition was 57.6% (active).

Consider `CCOC(=O)c1cnc2[nH]c3ccccc3n2c1=O`, for which the inhibition is 94.2% (active).

Regarding `O=C(Nc1ccc(Cl)cc1)c1ccsn1`, the inhibition was 60.3% (active).

Turning to `O=[N+]([O-])c1ccccc1N/N=C1\CCc2ccccc21`, the inhibition is 0.7%.

With `O=C(Nc1ccccc1)c1ccc(NC(=O)c2cccs2)cc1`, the inhibition was 38.2%.

In the case of `O=[N+]([O-])c1ccc2nc(-c3ccccn3)[nH]c2c1`, the inhibition was 81.5% (active).

Take `O=C(NC(=O)c1ccccc1)Nc1ccccc1O`: the inhibition was 73.3% (active).

Consider `CCOC(=O)c1cccc(NC(=O)c2ccc(F)cc2F)c1`, for which the inhibition was 67.9% (active).

For the compound `COc1ccc(/C=C/c2noc(-c3ccccc3OC(C)=O)n2)cc1`, the inhibition was 77% (active).

As for `O=c1c2c(nc3cc(-c4cccc(Cl)c4)[nH]n13)CCCC2`, the inhibition is 41.6%.

Consider `COc1ccccc1NC(=O)c1ccc(N2CC3CC(C2)c2cccc(=O)n2C3)c(NC(=O)c2cccnc2)c1` (configuration not stated), for which the inhibition was 8.9%.

Consider `O=C(O)/C=C/C(=O)NNc1ccc([N+](=O)[O-])cc1`, for which the inhibition is 88.6% (active).

For `O=C(O)c1ccc2c3c(cccc13)C(=O)N(OS(=O)(=O)c1ccccc1)C2=O`, the inhibition is 10.4%.

With `O=C(c1cnn2ccccc12)N1CCc2ccccc21`, the inhibition was 74% (active).

Consider `O=C(c1ccc(CSc2ccccc2)cc1)N1CCCCCC1`, for which the inhibition is 54.3% (active).

For `COc1ccc(C(CC(=O)c2ccccc2)S(=O)(=O)c2ccccc2)cc1` (configuration not stated), the inhibition is 9%.

Take `COCn1c(COc2ccccc2)nc2ccccc21`: the inhibition was 74.2% (active).

`c1ccc(-c2noc(-c3cccs3)n2)nc1`: the inhibition is 95.4% (active).

Consider `CCOC(=O)/C(C#N)=C/c1ccc(N2CCCCC2)cc1`, for which the inhibition is 30.2%.

Turning to `COCCN(CCOC)c1nc(N)c2c(N)nc3c(c2c1C#N)CC(=O)N3Cc1ccc(Cl)cc1`, the inhibition was 3.6%.

For the compound `Nc1ncc(-c2cc3ccccc3oc2=O)s1`, the inhibition is 94.6% (active).

Regarding `O=C(NCc1ccccn1)c1c(O)c2c([nH]c1=O)CCCC2`, the inhibition was -3.9%.
